BoNT-A LC inh2: BoNT/A light chain protease inhibitors, primary screen, biochemical, flow cytometry, MLPCN library; multiplex microsphere protease substrate cleavage; inhibition, % at 10 µM; hit rate 0.17% among 360,000; further: plate controls were buffer without enzyme for full effect and enzyme alone for no effect
Anthrax LF inh2: Bacillus anthracis LF protease inhibitors, primary screen, biochemical, multiplex microsphere, MLPCN library | Lethal factor (Bacillus anthracis), P15917 | multiplex microsphere protease cleavage assay | inhibition, % at 10 µM | hit rate 0.12% among 360,000 | AID 588501, 2011; further: plate controls were buffer without enzyme for full effect and enzyme alone for no effect
Target sequence (P15917 whole entry, looked up): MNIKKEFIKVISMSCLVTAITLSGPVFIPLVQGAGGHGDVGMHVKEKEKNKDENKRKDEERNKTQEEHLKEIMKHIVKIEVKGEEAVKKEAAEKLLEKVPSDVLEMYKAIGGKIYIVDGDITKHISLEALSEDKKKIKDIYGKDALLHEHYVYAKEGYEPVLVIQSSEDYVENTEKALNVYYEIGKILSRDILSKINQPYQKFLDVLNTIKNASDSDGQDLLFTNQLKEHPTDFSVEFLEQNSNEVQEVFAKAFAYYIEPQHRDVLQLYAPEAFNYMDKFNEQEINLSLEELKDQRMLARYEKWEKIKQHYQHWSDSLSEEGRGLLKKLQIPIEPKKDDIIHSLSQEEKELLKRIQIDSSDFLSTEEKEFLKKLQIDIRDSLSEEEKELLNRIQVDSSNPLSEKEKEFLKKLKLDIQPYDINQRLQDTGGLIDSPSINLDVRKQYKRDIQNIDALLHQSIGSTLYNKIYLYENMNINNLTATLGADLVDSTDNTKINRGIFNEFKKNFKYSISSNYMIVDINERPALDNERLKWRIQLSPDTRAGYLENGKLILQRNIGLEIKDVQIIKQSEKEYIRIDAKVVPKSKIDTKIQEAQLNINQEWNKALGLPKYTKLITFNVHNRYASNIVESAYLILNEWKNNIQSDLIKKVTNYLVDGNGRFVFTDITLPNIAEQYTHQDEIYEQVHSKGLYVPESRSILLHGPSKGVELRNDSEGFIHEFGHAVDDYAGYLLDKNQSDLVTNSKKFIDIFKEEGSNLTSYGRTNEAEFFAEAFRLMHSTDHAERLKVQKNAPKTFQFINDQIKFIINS
BoNT F protease: BoNT/F light chain protease inhibitors, primary screen, biochemical, flow cytometry, MLPCN library | inhibition, % at 10 µM | hit rate 0.22% among 360,000 | Multiplex microsphere protease cleavage assay | Botulinum neurotoxin type F light chain protease (Clostridium botulinum); in the data active means inhibition above about 35%, passing the limit was not always enough; inconclusive means no clear call, values can overlap the other calls; further: plate controls were buffer without enzyme for full effect and enzyme alone for no effect
Autofluor counter: compound fluorescence in toxin protease inhibitor counterscreen. compound autofluorescence counterscreen, microsphere flow cytometry; hits give high values. fluorescence intensity (test concentration not listed). hit rate 3.1% among 360,000; in the data active means fluorescence intensity above about 16000; inconclusive means no clear call, values can overlap the other calls
BoNTA LC inh 1: BoNT/A light chain protease inhibitors, confirmation, biochemical, flow cytometry, cherry pick 1; shares compounds with BoNT F protease; multiplex microsphere protease assay; inhibition, % at 10 µM; hit rate 3% among 720; AID 602139, 2011; in the data active means inhibition above about 32%
BoNT-F LC CP1: BoNT/F light chain protease inhibitors, confirmation, biochemical, flow cytometry, cherry pick 1; AID 602140, 2011; multiplex microsphere protease cleavage assay; shares compounds with BoNT F protease; inhibition, % at 10 µM; 720 tested, under 10 active; call rule not given here
Anthrax LF CP1: Bacillus anthracis LF protease inhibitors, confirmation, biochemical, multiplex microsphere, cherry pick 1; shares compounds with BoNT F protease; multiplex microsphere protease cleavage assay; inhibition, % at 10 µM; 720 tested, under 10 active; AID 602142, 2011; call rule not given here
Starred values were filed as active, the others as inactive; ? = inconclusive; . = no result given. Rows were chosen to be rich in hits. Some 3.5% of all compounds tested hit in one or more screens of this group. Unless noted, no stated cut-off is given here; in the data, active means inhibition above about 30%; inconclusive means no clear call, values can overlap the other calls; inactive means below that.

SMILES	BoNT-A LC inh2	Anthrax LF inh2	BoNT F protease	Autofluor counter	BoNTA LC inh 1	BoNT-F LC CP1	Anthrax LF CP1
COc1ccc(NC(=O)/C(C#N)=C\c2ccc(N3CCOCC3)o2)cc1	-1	1	8	6770	.	.	.
O=S(=O)(c1cccc2cccnc12)N1CCN(c2ccc(F)cc2)CC1	-1	-4	-4	4803	.	.	.
CCOC(=O)c1cc(C)sc1N1C(=O)C2C3C=CC(C3)C2C1=O (stereo not drawn)	-2	0	-4	24106*	.	.	.
CCC(C)(C)n1nnnc1C(c1cc2cc(C)ccc2[nH]c1=O)N1CCCC1 (stereo not drawn)	?	-9	6	21937*	-1	1	-2
O=S(=O)(c1cccc(C(F)(F)F)c1)N1CCC(CO)(CCCc2ccccc2)CC1	2	49*	24	3530	0	-4	2
COc1cc(CC(NC(C)=O)C(=O)NC2CCN(C(=O)c3ccc(C)cc3)CC2)cc(OC)c1 (stereo not drawn)	0	5	43*	2861	-1	-5	0
Cc1cc2cc(CNC(=O)CC(C)C)ccc2n1C	31*	34*	13	17533*	0	-7	-2
Cc1ccc2nc(SCC(=O)O)nc(C)c2c1	3	7	40*	4380	-1	-6	-4
Cc1ccc(C(=O)N2CCc3ccccc3C2)cc1S(=O)(=O)N1CCOCC1	-2	-1	-4	5256	.	.	.
Cc1ccc2cc(C(c3nnnn3C(C)(C)C)N3CCCCCC3)c(=O)[nH]c2c1 (stereo not drawn)	1	-2	5	10312	0	0	-4
c1csc(-c2nnc(-c3ccc(N4CCOCC4)cc3)o2)c1	1	-2	2	20353*	.	.	.
COc1ccc(S(=O)(=O)N2CCN(Cc3ccc(OC)c(OC)c3)CC2)cc1	-6	42*	?	3690	-2	-2	-2
COc1ccc(CCNC(=O)CCCc2ccccc2)cc1OC	2	10	35*	3365	0	-5	2
CC1(C)CN(c2ccc(Br)cc2)C(=O)[C@H]1CC(=O)Nc1ccccc1	0	-3	4	3433	.	.	.
CN1CCN(CC(=O)Nc2nnc(-c3cccs3)s2)CC1	3	0	36*	2108	-1	-5	0
CCCOc1ccc(-c2c(=O)n(O)c3ccccc3[n+]2[O-])cc1	1	-8	-30	3385	.	.	.
COc1ccc(S(=O)(=O)N2CCC(C(=O)N(C)Cc3ccc(C)o3)CC2)cc1OC	2	4	2	6432	.	.	.
COc1ccc(C)cc1N(CC(=O)N1CCOCC1)S(C)(=O)=O	-3	14	36*	4074	0	0	-5
COc1cc(CNC[C@H]2O[C@@H](n3cc(C)c(=O)[nH]c3=O)C[C@@H]2O)ccc1OCc1cccc(Cl)c1	-1	-4	-9	3716	.	.	.
CC(C)(C)OC(=O)N1CCC(C(=O)Nc2cccc(C(=O)N3CCOCC3)c2)CC1	0	-6	-7	3647	.	.	.
CC(C)N(Cc1ccccc1)C(=O)CC(=O)N(Cc1ccccc1)C(C)C	9	12	36*	5070	0	-4	-2
CNc1cc(C)c(C#N)c2nc3ccccc3n12	0	32*	7	3969	0	-1	-5
Cc1ccc(Nc2nc(C)cc(C)n2)c(Br)c1	32*	-23	35*	9927	0	-4	-2
CCOC(=O)c1c[nH]c2c(Cl)c(Cl)ccc2c1=O	0	4	10	3885	.	.	.
O=C(CCn1ccnc1)Nc1ccc2ccccc2c1	7	1	38*	4229	0	-3	-1
SMILES	BoNT-A LC inh2	Anthrax LF inh2	BoNT F protease	Autofluor counter	BoNTA LC inh 1	BoNT-F LC CP1	Anthrax LF CP1
Cc1ccc(CNc2oc(COc3ccccc3Cl)nc2C#N)cc1	-1	-4	-12	2314	.	.	.
COc1cc(NC(=O)C2CC(c3cccc(Br)c3)=NO2)cc(OC)c1OC (stereo not drawn)	5	16	0	3964	.	.	.
CCCN1CCN(S(=O)(=O)c2ccc3c(c2)OCCO3)CC1	-1	-8	4	3267	.	.	.
Cc1cccc(-n2c(C)cc(C=C3C(=O)c4ccccc4C3=O)c2C)c1	7	8	-7	6839	.	.	.
CCOC(=O)C1CCN(C(c2cc3c(C)ccc(C)c3[nH]c2=O)c2nnnn2C2CCCCC2)CC1 (stereo not drawn)	15	10	109*	38836*	1	-3	0
Cc1cccc(C(=O)NCc2nnc(SCC(=O)NC3CCCC3)n2C)c1	-1	-4	-2	5625	.	.	.
CCCCn1c(N)c(N(CC)C(=O)C2=NN(c3ccccc3)C(=O)CC2)c(=O)[nH]c1=O	-1	-4	1	3702	.	.	.
Cc1ccc(C)c2[nH]c(=O)c(C(c3nnnn3C3CCCC3)N3CCOCC3)cc12 (stereo not drawn)	-3	-1	-4	25756*	0	-1	-1
Cc1cc(C(=O)NCc2ccccc2)no1	13	-16	17	15472	.	.	.
CSc1ncc(Cl)c(C(=O)Nc2ccccc2C)n1	1	30*	-12	3352	0	-5	-2
O=C(NCc1cccc(Cl)c1)N1CCN(S(=O)(=O)c2ccccc2F)CC1	6	-7	69*	3551	0	-7	4
CN(C(=O)COC(=O)c1cccc(S(=O)(=O)N2CCOCC2)c1)C1CCS(=O)(=O)C1 (stereo not drawn)	0	5	-4	6971	.	.	.
Cc1ccc(OCCCC(=O)Nc2ccc(S(N)(=O)=O)cc2)cc1	5	-4	41*	4147	0	-2	-3
Cc1cc(C)c(NC(=O)C2CCCO2)c(C)c1 (stereo not drawn)	1	-3	8	5591	.	.	.
CC1=C(C(=O)Nc2cccc(C(=O)NC3CCCC(C)C3C)c2)SCCO1 (stereo not drawn)	0	0	5	5428	.	.	.
CCOC(=O)c1c(N2C(=O)C3C4C=CC(C4)C3C2=O)sc2c1CCC(C)C2 (stereo not drawn)	0	-2	-18	2487	.	.	.
COc1ccc(CC(=O)NNC(=O)c2ccco2)cc1OC	-3	18	-21	3043	.	.	.
CCOC(=O)c1cnc2c(C(=O)OCC)cnn2c1N	1	31*	?	4174	1	0	3
CC(C)Oc1ccc(S(=O)(=O)N2CCOCC2)cc1NC(=O)CCCSc1ccccc1	-3	2	-11	6045	.	.	.
CCCCNC(=O)NS(=O)(=O)c1ccc(NC(=O)C(NC(N)=O)C(C)CC)cc1 (stereo not drawn)	-2	-6	-3	4999	.	.	.
N=c1sc2ccccc2n1-c1ccccc1	32*	27	20	10239	2	0	2
O=[N+]([O-])c1nccn1CCCCCCN1CCOCC1	0	6	1	5481	.	.	.

Screening data deposited in PubChem BioAssay by NMMLSC.
